Results: PubChem BioAssay AID1159580 (chemical genetic matrix, 2015)
The whole screen tested about 5,500 compounds, of which about 2,000 (36%) were called active. Roughly 18% stayed inconclusive and do not appear here. No stated cut-off is given here; in the data, active means normalized growth mostly below about 0.91 (no sharp cut-off); inconclusive means no clear call, values can overlap the other calls; inactive means mostly above about 0.92. Some of the results follow.

Test: chemical genetic growth profiling, strain panel (AID 1159580);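 further: tested at 20 µM; growth read once vehicle control cultures reached saturation at 30 °C; 1 = growth at the plate median or of vehicle wells; lower values mean less growth of the strain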
Conditions: growth OD

Measured: normalized growth

CC(=O)C1CCC2C3CCC4C[C@H](O)CCC4(C)C3C[C@H](O)C12C (some centres not stated)
inactive: S. cerevisiae deletion strains, locus YJL187C, strain SWE1, active compounds read low 0.965 | S. cerevisiae deletion strains, locus YJR066W, strain TOR1, active compounds read low 0.923 | S. cerevisiae deletion strains, locus YKL009W, strain mrt4, active compounds read low 1.02 | S. cerevisiae deletion strains, locus YKL068W, active compounds read low 0.992 | S. cerevisiae deletion strains, locus YKL085W, strain MDH1 (second series), active compounds read low 0.987 | S. cerevisiae deletion strains, locus YKL085W, strain MDH1, active compounds read low 0.987 | S. cerevisiae deletion strains, locus YKL160W, strain elf1, active compounds read low 0.964 | S. cerevisiae deletion strains, locus YKR001C, strain vps1, active compounds read low 1.04 | S. cerevisiae deletion strains, locus YKR026C, strain gcn3, active compounds read low 0.962 | S. cerevisiae deletion strains, locus YKR091W, strain srl3, active compounds read low 0.972 | S. cerevisiae deletion strains, locus YLL001W, strain dnm1, active compounds read low 0.98 | S. cerevisiae deletion strains, locus YLL026W, active compounds read low 0.968 | S. cerevisiae deletion strains, locus YLL041C, strain sdh2, active compounds read low 0.963 | S. cerevisiae deletion strains, locus YLR027C, strain aat2, active compounds read low 0.985 | S. cerevisiae deletion strains, locus YLR039C, strain RIC1, active compounds read low 1.21 | S. cerevisiae deletion strains, locus YLR058C, strain SHM2, active compounds read low 1.05 | S. cerevisiae deletion strains, locus YLR102C, strain apc9, active compounds read low 1.01 | S. cerevisiae deletion strains, locus YLR113W, strain HOG1, active compounds read low 1.12 | S. cerevisiae deletion strains, locus YLR221C, strain rsa3, active compounds read low 0.984 | S. cerevisiae deletion strains, locus YLR258W, strain gsy2, active compounds read low 0.962 | S. cerevisiae deletion strains, locus YLR262C, strain YPT6 (second series), active compounds read low 0.991 | S. cerevisiae deletion strains, locus YLR262C, strain YPT6, active compounds read low 1.19 | S. cerevisiae deletion strains, locus YLR268W, strain sec22, active compounds read low 1.02 | S. cerevisiae deletion strains, locus YLR320W, strain mms22, active compounds read low 0.99 | S. cerevisiae deletion strains, locus YLR330W, strain CHS5, active compounds read low 1.03 | S. cerevisiae deletion strains, locus YLR342W, strain FKS1, active compounds read low 0.977 | S. cerevisiae deletion strains, locus YLR357W, strain rsc2, active compounds read low 0.98 | S. cerevisiae deletion strains, locus YLR370C, strain arc18, active compounds read low 0.98 | S. cerevisiae deletion strains, locus YLR371W, strain rom2, active compounds read low 1.02 | S. cerevisiae deletion strains, locus YLR384C, strain iki3, active compounds read low 0.97 | S. cerevisiae deletion strains, locus YLR418C, strain cdc73, active compounds read low 1.07 | S. cerevisiae deletion strains, locus YML016C, strain PPZ1, active compounds read low 1.03 | S. cerevisiae deletion strains, locus YML032C, strain rad52, active compounds read low 1.01 | S. cerevisiae deletion strains, locus YML120C, strain ndi1, active compounds read low 1 | S. cerevisiae deletion strains, locus YML124C, strain tub3, active compounds read low 0.998 | S. cerevisiae deletion strains, locus YMR058W, strain fet3, active compounds read low 0.968 | S. cerevisiae deletion strains, locus YMR078C, strain ctf18, active compounds read low 0.989 | S. cerevisiae deletion strains, locus YMR125W, strain sto1, active compounds read low 0.943 | S. cerevisiae deletion strains, locus YMR129W, active compounds read low 0.973 | S. cerevisiae deletion strains, locus YMR205C, strain PFK2, active compounds read low 0.987 | S. cerevisiae deletion strains, locus YMR223W, strain ubp8, active compounds read low 1.03 | S. cerevisiae deletion strains, locus YMR231W, strain pep5, active compounds read low 0.978 | S. cerevisiae deletion strains, locus YMR307W, strain GAS1, active compounds read low 1.34 | S. cerevisiae deletion strains, locus YNL067W, strain RPL9B, active compounds read low 1.02 | S. cerevisiae deletion strains, locus YNL071W, strain lat1, active compounds read low 0.975 | S. cerevisiae deletion strains, locus YNL183C, strain NPR1, active compounds read low 0.956 | S. cerevisiae deletion strains, locus YNL209W, strain ssb2, active compounds read low 0.967 | S. cerevisiae deletion strains, locus YNL233W, strain BNI4, active compounds read low 1.07 | S. cerevisiae deletion strains, locus YNL248C, strain rpa49, active compounds read low 0.975 | S. cerevisiae deletion strains, locus YNL250W, strain rad50, active compounds read low 0.999 | S. cerevisiae deletion strains, locus YNL271C, strain bni1, active compounds read low 1.01 | S. cerevisiae deletion strains, locus YNL298W, strain CLA4, active compounds read low 1.01 | S. cerevisiae deletion strains, locus YNL307C, strain MCK1, active compounds read low 0.994 | S. cerevisiae deletion strains, locus YNL322C, strain KRE1 (second series), active compounds read low 0.979 | S. cerevisiae deletion strains, locus YNL322C, strain KRE1, active compounds read low 1.02 | S. cerevisiae deletion strains, locus YNR049C, strain mso1, active compounds read low 0.961 | S. cerevisiae deletion strains, locus YNR052C, strain pop2, active compounds read low 1 | S. cerevisiae deletion strains, locus YOL006C, strain TOP1, active compounds read low 1.37 | S. cerevisiae deletion strains, locus YOL012C, strain htz1 1.2 | S. cerevisiae deletion strains, locus YOL147C, strain pex11, active compounds read low 0.995 | S. cerevisiae deletion strains, locus YOR001W, strain rrp6, active compounds read low 0.961 | S. cerevisiae deletion strains, locus YOR061W, strain CKA2, active compounds read low 1.03 | S. cerevisiae deletion strains, locus YOR069W, strain VPS5, active compounds read low 1.02 | S. cerevisiae deletion strains, locus YOR070C, strain gyp1, active compounds read low 0.982 | S. cerevisiae deletion strains, locus YOR080W, strain dia2, active compounds read low 0.98 | S. cerevisiae deletion strains, locus YOR083W, strain WHI5, active compounds read low 0.958 | S. cerevisiae deletion strains, locus YOR106W, strain vam3, active compounds read low 0.913 | S. cerevisiae deletion strains, locus YOR136W, strain idh2, active compounds read low 1 | S. cerevisiae deletion strains, locus YOR144C, strain elg1, active compounds read low 0.996 | S. cerevisiae deletion strains, locus YOR184W, strain ser1, active compounds read low 1.02 | S. cerevisiae deletion strains, locus YOR231W, strain MKK1, active compounds read low 1.03 | S. cerevisiae deletion strains, locus YOR265W, strain rbl2, active compounds read low 0.993 | S. cerevisiae deletion strains, locus YOR270C, strain vph1, active compounds read low 0.964 | S. cerevisiae deletion strains, locus YOR290C, strain snf2, active compounds read low 0.934 | S. cerevisiae deletion strains, locus YOR316C, strain cot1, active compounds read low 1 | S. cerevisiae deletion strains, locus YPL051W, strain arl3, active compounds read low 1 | S. cerevisiae deletion strains, locus YPL078C, strain atp4, active compounds read low 0.945 | S. cerevisiae deletion strains, locus YPL106C, strain sse1, active compounds read low 0.964 | S. cerevisiae deletion strains, locus YPL240C, strain hsp82, active compounds read low 0.987 | S. cerevisiae deletion strains, locus YPL241C, strain CIN2, active compounds read low 1.02 | S. cerevisiae deletion strains, locus YPL256C, strain CLN2, active compounds read low 0.994 | S. cerevisiae deletion strains, locus YPR119W, strain clb2, active compounds read low 0.988 | S. cerevisiae deletion strains, locus YPR141C, strain kar3, active compounds read low 0.996 | S. cerevisiae deletion strains, locus YPR163C, strain tif3, active compounds read low 1 | S. cerevisiae deletion strains, locus YPR167C, strain met16, active compounds read low 1.01 | S. cerevisiae deletion strains, strain wtn01, active compounds read low 1.01 | S. cerevisiae strains, strain wild type, active compounds read low 1.07
